# Reference: PubChem BioAssay AID504444 (National Center for Advancing Translational Sciences (NCATS), 2011)
# In all, about 360,000 compounds went through this assay and about 7,500 (2.1%) were called active. Another 20% or so got no clear call; they are omitted. The sample holds actives, similar compounds and a random draw of the others, so the mix is not that of the screen. A number with no mark means an inactive call. Calls follow the shape of the dose curve; as a rule, active = well fitted inhibition curve with a large enough effect; inconclusive = small, poorly fitted or top-dose-only effect, or effect the other way; inactive = flat fitted curve, though single readings scatter.
# Experiment: Nrf2 qHTS screen for inhibitors; also: nearly all actives have a fitted effect of over 60% in size
# Conditions: A549 ARE-Fluc reporter, luciferase luminescence, 18-24 h; series mostly up to 46 µM; activity change, negative = inhibition: at the top concentration
# Text: NIH Molecular Libraries Probe Production Network [MLPCN]
# NIH Chemical Genomics Center [NCGC]
# Assay Provider: Shyam Biswal, Johns Hopkins University
# Nrf2 is a transcription factor that maintains cellular redox homoestasis and protects cells from xenobiotics. Nrf2 binds to the antioxidant response element (ARE) to induce gene expression of a broad spectrum of genes that encode for antioxidants. […] Finding a small molecule that act as an inhibitor of Nrf2 function would represent a novel therapeutic target that could lead to improvement in survival of patients undergoing chemo- and/or radio- therapy.
# This is the Nrf2 activity measured in the luminescent read.
# 1. Shibata, T., et al., Genetic Alteration of Keap1 Confers Constitutive Nrf2 Activation and Resistance to Chemotherapy in Gallbladder Cancer. Gastroenterology, 2008.
# 2. Sjoblom, T., et al., The consensus coding sequences of human breast and colorectal cancers. Science, 2006. 314(5797): p. 268-74.
# NCGC Assay Protocol Summary:
# A concentration-response assay was performed with A549 ARE_Fluc cells which are suspended in 5% FBS OPTI-MEM. Five uL were dispensed into 1536-well white TC-treated plate using the Kalypsys dispenser to achieve a density of 5000 cells/well in all columns except column 1. The plate is incubated at 37deg C at 5% CO2 for 2 hours before 23 nL of compounds are added with the Kalypsys pin tool equipped with a 1,536-pin array containing 10-nL slotted pins (FP1S10, 0.457-mm diameter, 50.8 mm long; V&P Scientific). The control compounds Budesonide and Staurosporine are both added at a concentration of 2mM and Budesonide is also added as a 1:10 titration, starting at 200uM, to achieve dose-response. After an 18-24 hour incubation at 37deg C at 5% CO2, 5ul of medium is added to column 1. Afterwards 1ul of 5x of CellTiter-Fluor (Promega) is added to every well. The plate is then incubated at 37deg C at 5% CO2 for 30 minutes before they are read on the ViewLux (Perkin Elmer) for a fluorescent read Ex=405(10)/Em=525(10) for a 3 second exposure, 2x binning, and high gain. Then 3 uL of 3x BugLite is dispensed into all wells and the plate is incubated at ambient room temperature for 15 minutes. Afterwards another ViewLux read is performed using the clear filter to get a luminescent read with the settings of 40 second exposure, 2x binning, and high gain. Cytotoxicity is assessed through the first fluorescent read and then biochemical activity against Nrf2 is measured in the luminescent read.
# % is scaled to controls: 0 for no effect and ±100 for the full control effect; potency is read from the fitted curve at half-maximal effect.
Compound,Potency,"activity change, negative = inhibition [%]"
CC=C(C)C(=O)OC1CCN2CC=C(COC(=O)C(O)(C(C)OC)C(C)(C)O)C12 (stereo not given),,-9.73
O=C1NC(=O)C(Cc2ccccc2)C(=O)N1,,2.99
COC(=O)C1=C(c2c(C)noc2C)C[C@@H]2CC[C@H]1N2C(=O)NCc1ccc2c(c1)OCO2,,-8.27
O=C1C=C(NS(=O)(=O)c2ccccc2)C(=O)c2ccccc21,23.1 µM (active),
CCC(=O)OC(Cc1ccccc1)(c1ccccc1)C(C)CN(C)C (stereo not given),,-0.661
CC[C@H]1CN2CCc3cc(OC)c(OC)cc3[C@@H]2C[C@@H]1C[C@H]1NCCc2cc(OC)c(OC)cc21,0.411 µM (active),
COC(=O)[C@@H]1C(OC(=O)c2ccccc2)CC2CCC1N2C (stereo not given in full),,0.299
C[C@]12CCC3C(CC[C@H]4C[C@@H](O)CC[C@]34C)C1C[C@@H](O)[C@H]2O (stereo not given in full),,-26.4
c1cc2c(cc1CCNC1CCCCCC1)OCO2,,9.17
COc1cccc(C(=O)Nc2ccc(-c3cc(C(F)(F)F)nn3-c3ccccc3)cc2)c1,14.6 µM (active),
O=c1[nH]c(CN2CC=C(c3ccccc3)CC2)nc2scc(-c3cccs3)c12,,0.416
CC1([N+](=O)[O-])COP(=O)(Nc2ccc(F)cc2)OC1 (stereo not given),,-6.18
Cc1cc(C(=O)OCC(=O)Nc2c(F)cccc2F)c(C)n1C1CC1,,-16.9
CN(C)CC1Oc2ccccc2OC1(O)c1ccccc1 (stereo not given),14.6 µM (active),
C[C@]12CCC3C(CC[C@H]4[C@H](O)[C@H](O)CC[C@]34C)C1CC[C@@H]2O (stereo not given in full),,2.28
CCn1cc2nc(SCc3ccccc3Cl)n(CCc3ccccc3)c(=O)c2n1,18.4 µM (active),
COC(=O)C1=C(c2ccc(F)cc2OCc2ccccc2)C[C@@H]2CC[C@H]1N2C(=O)NCc1ccc(Cl)cc1,23.1 µM (active),
COc1cccc(CN2CCCC(C(=O)c3ccccc3SC)C2)c1O (stereo not given),,-1.57
Cc1ccc(NC(=O)CN(C)CC(=O)Nc2cccc(F)c2)cc1[N+](=O)[O-],11.6 µM (active),
CC1CCCN1CCC(C(N)=O)(c1ccccc1)c1ccccc1 (stereo not given),,-3.33
COC(=O)C1=C(c2ccc3ccccc3c2)C[C@@H]2CC[C@H]1N2C(=O)NCCO,,-2.19
CC1CNCCN1c1ccc(Cl)cc1 (stereo not given),,8.73
c1ccc(C(CN2CCCCC2)c2ccccc2)cc1,,2.82

Compound,Potency,"activity change, negative = inhibition [%]"
COC(=O)C1=C(c2ccc(F)cc2F)C[C@@H]2CC[C@H]1N2C(=O)NC1CC1,,0.179
O=C(CCC(=O)N1C[C@H]2C[C@@H](C1)c1cccc(=O)n1C2)NCc1ccccc1C(F)(F)F,,-12.9
O=C(O)c1cc[c]([Sb](=[O])([OH])[OH])cc1[N+](=O)[O-],,13.5
CN1CCc2cc3c(cc2[C@H]1[C@@H]1OC(=O)c2c1ccc1c2OCO1)OCO3,,6.77
Cc1ccc(Cl)cc1N1CCN(C(=O)C2CCC(CNS(=O)(=O)c3cccs3)CC2)CC1 (stereo not given),10.3 µM (active),
CCC(=O)c1ccc(OCC(=O)N2CCN(CC(=O)Nc3ccc(C)cc3)CC2)cc1,,0.865
COc1ccc(-c2nn(CCC#N)cc2C(=O)Nc2ccc(C(C)=O)cc2)cc1,,-8.88
Cc1ccc(C(C)C)c(OCC(=O)N2CCN(CC(=O)N3CCOCC3)CC2)c1,,8.39
COCc1cc(OC(=O)N(C)C)nc(-c2ccc(C)c(Cl)c2)n1,,-1.28
COc1ccc(NC(=O)c2cn(CCC#N)nc2-c2ccc([N+](=O)[O-])cc2)cc1,,2.75
CC[C@H]1CC2CN3CCc4c([nH]c5ccccc45)C(C(=O)OC)(C2)C13 (stereo not given in full),,-5.41
c1ccc(CCN2CCC3(CC2)OCCO3)cc1,,1.07
NS(=O)(=O)c1ccc(CCNC(=O)c2ccc(Cl)c(S(=O)(=O)N3CCCCCC3)c2)cc1,10.3 µM (active),
CC12CCC3C(CCC4CC(=O)CCC43C)C1CC(=NO)C2=O (stereo not given),,-13.9
Cn1cc(/C=C/c2nc3ccccc3c(=O)n2-c2ccccc2)c2ccccc21,,-22.8
Cc1ccc(N(C)C(=O)Oc2cccc3ccc(C)nc23)cc1,,-14.6
COC1=C[C@@H]2[C@@H]3Cc4ccc(OC)c(O)c4[C@]2(CCN3C)CC1=O,,3.67
CCc1ccc(OCC(=O)N2CCN(CC(=O)Nc3ccccc3Cl)CC2)cc1,,5.6
O=c1[nH]c(=O)n(CCc2ccc(F)cc2)c(O)c1/C=N/N1CCCCC1,,-3.29
COc1cc(Cn2c(N)c(C(=O)NCc3ccco3)c3nc4ccccc4nc32)cc(OC)c1OC,,-29.4
O=C1N=c2ccccc2=C/C1=C\c1c(O)[nH]c(=S)[nH]c1=O,,-14.9
CN1CCC(N(C)Cc2cccnc2)CC1,,-8.41
